# “And” between values parts separate entries of the source, which are not always exact repeats. Equal entries are not always repeated. Inconclusive results are not listed. A structure can be active in one record and inactive in another. The source made the active and inactive calls. Calls follow the shape of the dose curve; as a rule, active = well fitted cell-killing curve with a large enough effect in the repeat runs; inconclusive = weak or mixed curves; inactive = flat fitted curve, though single readings scatter.
# Assay: qHTS RealTime-Glo MT Cell Viability Assay in HepG2 cells - 16 hour (AID 1224885); also: nearly all actives have a fitted effect of over 50% in size
# Details: RealTime-Glo luminescence; series mostly up to 76.8 µM; activity change, negative = cytotoxic: at the top concentration
# Text: U.S. Tox21 Program National Center for Advancing Translational Sciences [NCATS] NIH Chemical Genomics Center [NCGC] U.S. Environmental Protection Agency [EPA] National Institutes of Environmental Health Sciences [NIEHS] National Toxicology Program [NTP] U.S. Food and Drug Administration [FDA] Tox21 Assay Overview: Measure of cell viability is critical in the cell-base assay. Analysis of cell viability is necessary for the characterization of cell responses to cytotoxic drugs and environmental stress. A RealTime-Glo MT Cell Viability Assay to monitor cell viability in real time of continues cell culture during 40 hours of compound treatment was used to screen Tox21 10K library compounds in HepG2 cells. The RealTime-Glo MT Cell Viability Assay is a nonlytic, homogeneous, bioluminescent method to measure cell viability in real time using a simple, plate-based method. The assay involves adding NanoLuc luciferase and a cell-permeant prosubstrate to cells in culture. Viable cells reduce the proprietary prosubstrate to generate a substrate for NanoLuc luciferase. This substrate diffuses from cells into the surrounding culture medium, where it is rapidly used by the NanoLuc Enzyme to produce a luminescent signal. The signal correlates with the number of viable cells, making the assay well suited for cytotoxicity studies.
# Tox21 Assay Protocol Summary: The mixture of HepG2 cell suspension and reagents were dispensed at 600cells/6 ul/well in 1536-well tissue culture treated black solid bottom plates using a Multidrop dispenser. After the assay plates were incubated at a 37 C/5% CO2 incubator for 5 hours, 23 nL of compounds dissolved in DMSO, positive and negative controls was transferred to the assay plate by a pintool work station. The plates were incubated at 37 C for 40 hours. The luminescence intensity were measured at 0h, 8h, 16h, 24h, 32h and 40h time points using ViewLux plate reader during compound treatment.
# % is scaled to controls: 0 for no effect and ±100 for the full control effect; potency is read from the fitted curve at half-maximal effect.
SMILES,"activity change, negative = cytotoxic",Potency
CC(C)CCOC(=O)c1ccc(N(C)C)cc1,-6.31% [at 35.3 µM] (inactive),–
Nc1nc2ccccc2[nH]1,–,inactive
c1cc(C(c2ccc(OCC3CO3)cc2)C(c2ccc(OCC3CO3)cc2)c2ccc(OCC3CO3)cc2)ccc1OCC1CO1 (stereo not given),–,inactive
Cc1cccc2n[nH]nc12,–,inactive
CCN1CCCC1CNC(=O)c1cc(S(=O)(=O)CC)c(N)cc1OC (stereo not given),0.522% [at 35.3 µM] (inactive),–
CCC[C@H](N[C@@H](C)C(=O)N1[C@H](C(=O)O)C[C@@H]2CCCC[C@@H]21)C(=O)OCC,–,inactive
CCCCN(CCO)CCCC,-0.337% (inactive),–
CC(C)(O)CCC(C)(C)O,-1.52% (inactive),–
C1COC(NC(C2CC2)C2CC2)=N1,-1.76% [at 35.3 µM] (inactive),–
C/C=C/c1ccc(OCC)c(O)c1,–,inactive
O=C1Nc2ccccc2C1(c1ccc(O)cc1)c1ccc(O)cc1,–,inactive
O=Cc1ccc(Cl)cc1,3.58% (inactive),–
CCCCCCC(O)CCCCCCCCCCC(=O)O (stereo not given),–,inactive
Cc1cccc(O)c1C,–,inactive
COC(=O)c1cccc(C(=O)OC)c1,–,inactive
CN(C)c1ccc(C(=C2C=CC(=[N+](C)C)C=C2)c2ccccc2)cc1,–,10.7 µM (active) [middle of 4 runs]
CO[Si](OC)(OC)c1ccccc1,-0.886% (inactive),–
CCCC(=O)c1ccccc1,3.51% (inactive),–
Cc1cc(OCCOCC[N+](C)(C)Cc2ccccc2)ccc1C(C)(C)CC(C)(C)C,–,17.3 µM (active) and 21.3 µM (active)
NC(=Nc1ccccc1)Nc1ccccc1,–,inactive

SMILES,"activity change, negative = cytotoxic",Potency
O=C1CC2(CCCC2)CC(=O)N1CCCCN1CCN(c2ncccn2)CC1,–,inactive
C=CS(=O)(=O)O,2.13% (inactive),–
COc1ccc(COC(C)=O)cc1,–,inactive
CCc1cc(C(C)(C)C)c(O)c(C(C)(C)C)c1,–,inactive
CCC(CO)(CO)COCC(CC)(CO)CO,3.79% (inactive),–
CC(C)(C)NCC(O)COc1ccccc1OCC1CCCO1 (stereo not given),3.92% [at 35.3 µM] (inactive),–
CC(C)(C)c1cc(C(C)(C)C)c(O)c(C(C)(C)C)c1,–,inactive
O=C(Oc1ccccc1)c1ccccc1O,–,inactive
Nc1ccc(O)cc1,–,57.1 µM (active) and inactive
O=C1NCC2(CCN(CCc3ccccc3)CC2)O1,-0.624% [at 35.3 µM] (inactive),–
NCCCCCC(=O)O,-4.46% [at 35.3 µM] (inactive),–
c1cnc2cc3c(cc2n1)C1CNCC3C1,0.994% [at 35.3 µM] (inactive),–
Nc1ccc2cc3ccccc3cc2c1,–,inactive
CC1=C(C=O)C(C)(C)CC=C1,4.46% (inactive),–
[Cl][In]([Cl])[Cl],–,inactive
O,–,inactive
C=CC(=O)OCCCCCCCC,3.99% (inactive),–
CC(=O)CC(=O)Nc1ccc2[nH]c(=O)[nH]c2c1,7.09% (inactive),–
O=C(Cl)c1cccc(C(=O)Cl)c1,–,inactive
CC(=O)Nc1ccc(C(=O)CCl)cc1,0.332% (inactive),–
